Screening data deposited in PubChem BioAssay by National Center for Advancing Translational Sciences (NCATS).
Sampled rows, rich in hits. Any-hit rate of the full collection: about 6%.
D3 antag: D3 dopamine receptor (human) antagonism | AID 652054 | max response, negative = inhibition, % | 360,000 tested, 2.5% active | D3R cells, DiscoveRx beta-arrestin luminescence, antagonist mode; stronger effect = lower value | P35462; in the data active = max response below about -50%; inconclusive = no clear call, values can overlap the other calls; note: % is set by controls: 0 for no effect and ±100 for the full control effect
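Cells expressing the human receptor were seeded at 1500 cells/well, incubated overnight at 37 degrees C in 5% CO2, then exposed to library compounds with dopamine controls for 90 minutes at 37 degrees C before luminescent detection.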
D1 antagonist: blocks dopamine activation of the human D1 receptor; P21728; HEK293 TREx D1 cells, calcium flux, dopamine EC80; stronger effect = lower value; activity change, negative = inhibition, % at 10 µM; 360,000 tested, 3.2% active; in the data active = activity change below about -30%; note: % is set by controls: 0 for no effect and ±100 for the full control effect
Target sequence (P21728 whole entry, looked up): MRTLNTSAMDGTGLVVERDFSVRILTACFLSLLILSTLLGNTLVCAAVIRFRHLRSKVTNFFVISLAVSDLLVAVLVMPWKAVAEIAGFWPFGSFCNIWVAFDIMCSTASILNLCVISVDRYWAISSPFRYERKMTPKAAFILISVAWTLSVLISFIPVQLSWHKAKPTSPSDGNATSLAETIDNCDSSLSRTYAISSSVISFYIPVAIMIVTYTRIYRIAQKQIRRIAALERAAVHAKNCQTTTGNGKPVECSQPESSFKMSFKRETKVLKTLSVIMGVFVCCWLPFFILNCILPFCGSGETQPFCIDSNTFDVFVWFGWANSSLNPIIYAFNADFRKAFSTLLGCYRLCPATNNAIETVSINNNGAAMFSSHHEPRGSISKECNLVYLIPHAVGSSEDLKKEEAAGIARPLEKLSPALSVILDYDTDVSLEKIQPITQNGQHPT
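Kinetic fluorescence of a calcium dye serves as the read-out. D1-expressing Hek293 Trex cells, induced overnight at 30 C, are exposed to compound for 180 s before an EC80 dopamine addition, then read 180 s further.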
DRD3 agonist: D3 dopamine receptor (human) agonism. D3R DiscoveRx beta-arrestin cells, luminescence, 90 min. max activation, %. 410,000 tested, 0.58% active. AID 652048; in the data active = max activation above about 30%; note: 0% is about no effect
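Agonist-mode cell screen: cells plated at 1500/well and incubated overnight at 37 °C, then exposed to library compounds for 90 min at 37 °C. Detection reagent was added for 30–60 min at room temperature, and luminescence was read.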
D1 potentiator: human D1 dopamine receptor positive modulation; P21728; HEK293 TREx D1 cells, calcium flux, dopamine EC20 potentiation; potentiation, % at 10 µM; 360,000 tested, 0.036% active; AID 504651; in the data active = potentiation above about 30%; note: 0% is about no effect
D1 agonist: agonists of human D1 dopamine receptor; HEK293 T-REx D1 cells, calcium flux, agonist mode; 360,000 tested, 1% active; activation, % at 2 µM; P21728; in the data active = activation above about 30%; note: 0% is about no effect
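Tetracycline-induced HEK293 TREx D1 cells, force-coupled to calcium signalling, were dye-loaded with a no-wash calcium kit. Compound was pin-added after a 10 s baseline. Fluorescence was read kinetically at 1 cycle/s for 180 s, with calcium rises flagged as agonism.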
The depositor's hits bear a star; ? = inconclusive; nt = no result shown.

SMILES | D3 antag | D1 antagonist | DRD3 agonist | D1 potentiator | D1 agonist
O=S(=O)(Nc1nc(-c2sccc2Cl)cs1)c1cc(Cl)ccc1Cl | -86* | nt | -11 | nt | nt
CCCCNc1nc(Oc2ccc(OCC)nn2)nc(N2CCOCC2)n1 | nt | -7 | 2 | 1 | 5
COc1ccc(C(=O)Nc2ccc(C(=O)Nc3cccc(C)c3)cc2)cc1 | 15 | -31* | 6 | -5 | 2
Cn1c(=O)oc2cc(S(=O)(=O)N3CCCC(C(=O)N4CCN(c5ccc(Cl)cc5)CC4)C3)ccc21 (configuration not stated) | nt | -34* | 1 | -3 | 9
O=C1NC2CCCCN2C12CCN(CCCN1c3ccccc3CCc3ccc(Cl)cc31)CC2 (configuration not stated) | nt | nt | -26 | nt | nt
Cc1cc(CC(C)CC(C)(C)C)n(O)c(=O)c1 (configuration not stated) (tested in a mixture with another compound) | nt | nt | 8 | nt | nt
Cc1ccc(NC(=O)CN2CCOCC2)cc1C | 20 | -40* | 0 | -2 | 8
C=CC(=O)Nc1cccc(Nc2nc(N[C@H]3CC[C@H](N(C)C)CC3)nc3c2ncn3C(C)C)c1 | -18 | nt | -23 | nt | nt
Cc1ccc(C)c(N2CCN(S(=O)(=O)c3cc(C(=O)Nc4cc(Cl)cc(Cl)c4)ccc3F)CC2)c1 | nt | -7 | 1 | 0 | -3
O=C(N/N=C/c1cc([N+](=O)[O-])ccc1O)c1cc(-c2ccccc2)nc2ccccc12 | 4 | 0 | 7 | -2 | 3
CC(C)CCN1CCN(Cc2cccc(-n3cccn3)c2)CC1CCO (configuration not stated) | -25 | -5 | -14 | 0 | 1
Cc1ccc(C2CC2c2n[nH]c(=S)n2-c2ccc(C)cc2)cc1 (configuration not stated) | -8 | nt | -25 | -1 | 2
CC(C)Cn1c(N)c(C(=O)COC(=O)C2CC(=O)N(Cc3ccccc3Cl)C2)c(=O)n(C)c1=O (configuration not stated) | 58 | -28 | 39* | -1 | 3
CCc1nnc(SCC(=O)Nc2ccc(Cl)cc2F)c2cc3occc3n12 | nt | 7 | -2 | -1 | 1
O=C(Nc1ccc(Br)cn1)c1ccc(COc2c(F)c(F)cc(F)c2F)o1 | -13 | -6 | -5 | nt | 32*
CCOC(=O)CCc1c(C)c2ccc(OC(C)C(=O)OCC)c(C)c2oc1=O (configuration not stated) | 2 | -41* | 22 | -12 | 18
CCN(CC)CCNC(=O)c1ccc(Sc2ccc(Cl)cc2)c(NC(C)=O)c1 | -77* | 19 | -16 | -4 | 1
CN(CC(=O)NCCc1ccccc1)S(=O)(=O)c1ccc(Br)s1 | -78* | -26 | -30 | 5 | 7
COc1cc(/C=C(\C#N)C(=O)NCC2CCCO2)ccc1OC(=O)c1ccco1 (configuration not stated) | -53* | 6 | -10 | -8 | 2
CC(C)NC(=O)C1(C)CN(S(C)(=O)=O)CC(=O)N1Cc1ccc2c(c1)OCO2 (configuration not stated) | 12 | nt | -2 | nt | nt
COc1cc(CNCc2ccccc2)cc(Cl)c1OC | -20 | -1 | -7 | -10 | 5
CC[C@@H](C)[C@@H](CO)NC(=O)[C@H]1O[C@@H](n2cnc3c(N)ncnc32)[C@H](O)[C@@H]1O | 13 | nt | 7 | nt | nt
O=[N+]([O-])/C=C/c1cn(Cc2ccc(Cl)cc2)c2ccccc12 | -53* | 21 | -4 | 3 | 12
CCC(C)[C@H](NS(=O)(=O)c1ccc(F)cc1Br)C(=O)OC (some centres not stated) | 0 | nt | 0 | nt | nt
COc1ccc(-n2nc(C)c3c(C(F)(F)F)cc(-c4cccnc4)nc32)cc1 | nt | 10 | 14 | -1 | 3
SMILES | D3 antag | D1 antagonist | DRD3 agonist | D1 potentiator | D1 agonist
CCC1CCCCN1CCCCOc1cccc(Cl)c1 (configuration not stated) | -96* | 15 | -21 | -23 | 4
O=C(c1ccc(S(=O)(=O)N2CCCC2)cc1)N1CCN(Cc2ccc3c(c2)OCO3)CC1 | -52* | -10 | -13 | 0 | 2
N#CCSc1nc2c(cc1C#N)CCCC2 | 8 | -32* | 3 | -4 | 4
O=C(CN(C(=O)c1csnn1)c1ccccc1F)NCc1ccc2c(c1)OCO2 | -11 | -7 | -5 | 0 | 0
CCOc1ccccc1N1CCN(CC(O)COc2ccc3c(C)cc(=O)oc3c2)CC1 (configuration not stated) | -70* | 4 | -9 | -3 | 4
COC(=O)c1cc2c(cc1N)OCCO2 | -1 | 19 | 5 | -2 | 1
COCCN=c1scc(-c2cccs2)n1/N=C/c1ccc(O)c(O)c1O | -8 | 8 | 90* | 1 | 2
COc1ccc(S(N)(=O)=O)cc1C(=O)NCCCN1CCN(c2cccc(Cl)c2)CC1 | -50* | -51* | 5 | -7 | 2
O=C(CCSc1ccccc1Cl)Nc1cccc([N+](=O)[O-])c1 | 5 | -35* | 0 | -12 | 9
O=C(CN1C(=O)NC(Cc2ccccc2)C1=O)Nc1ccc(F)cc1 (configuration not stated) | -11 | -86* | 24 | -9 | 2
CS(=O)(=O)OCCCNCCCOS(C)(=O)=O | nt | nt | -4 | nt | nt
CCC1(c2ccc(F)cc2)NC(=O)N(CC(=O)N2c3ccccc3NC(=O)CC2C)C1=O (configuration not stated) | -11 | 13 | -5 | 1 | 0
CC(=O)N1CCN(CC(=O)Nc2ccccc2Sc2ccccc2)CC1 | 0 | -28 | 3 | -4 | 11
Cn1c(=O)n(C)c2cc(NS(=O)(=O)c3ccc4c(c3)CCCC4)ccc21 | -22 | -34* | -14 | -4 | 7
COc1ccc(C)cc1NCc1cc(=O)oc2cc(-c3ccccc3)c(O)cc12 | 5 | -30* | 6 | -1 | 2
CN(C(=O)c1ccc(Cl)cc1)c1ccc(OCC(=O)Nc2cc(C(=O)O)ccc2Cl)cc1 | 13 | nt | -7 | nt | nt
Cc1cccc(N2CCN(C(=O)c3cn(CC(C)C)c(=O)c4c3c3ccccc3n4C)CC2)c1C | nt | 18 | 30* | 0 | -1
O=C1c2ccccc2S(=O)(=O)c2cc(C(=O)N(c3ccccn3)c3ccccn3)ccc21 | 12 | -24 | 10 | -5 | 300*
Fc1ccc(/C=N/NC(=S)Nc2ccc(Cl)cc2Cl)cc1 | 3 | -2 | -14 | -2 | 5
Oc1ccc(Cc2ccccc2)c2cccnc12 | -29 | nt | -10 | nt | nt
O=C(Nc1ccccc1SC(=O)c1ccccc1)c1ccccc1 | 6 | nt | 3 | nt | nt
CCOC(=O)Cn1c(=O)oc2cc(S(=O)(=O)NCCc3ccc(C)cc3)ccc21 | 15 | 0 | 9 | -3 | 1
CC1(C(=O)NCc2ccccc2)CN(S(C)(=O)=O)CC(=O)N1CCc1c[nH]c2ccccc12 (configuration not stated) | 16 | nt | 5 | nt | nt
